For assay [1], the system named is Wnt5a (protein binding on small-molecule microarray). As to the kind of experiment: Wnt5a binders on small-molecule microarray, primary screen, biophysical, 635/667 nm fluorescence (AID 1142).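 Note: fluorescence read at 667 nm with signal to noise per printed feature.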 To be noted: 635 nm fluorescence, higher = more signal.
The nature of assay [2]: cell viability in Huh7 cells, primary screen, cytotoxicity control for HCV replication inhibitor project, CellTiter-Glo luminescence, basal, 48 h (AID 1143).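 Note: Huh7 hepatoma cells carrying a hepatitis C replication reporter with no stimulus; test concentration not given here.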 To be noted: Huh7 HCV replicon, higher = more signal, called active from +8 up or from −8 down.
Assay [3] in a line: P. aeruginosa biofilm formation inhibitors, primary screen, PAO1 strain, BacTiter-Glo luminescence, LB-PBS (AID 1144). As to conditions: 12 h, higher = more signal.
Assay [4] can be described thus: CREB reporter modulators without forskolin, primary screen, cell-based, PC12, CRE-LacZ reporter, unstimulated (AID 1145). As to conditions: no forskolin, luminescence, 4.5 h, higher = more signal, called active from +8 up or from −8 down.
Assay [5] is described as follows: CREB reporter modulators under forskolin, primary screen, cell-based, PC12, CRE-LacZ reporter, forskolin-stimulated (AID 1146).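 Note: PC12 cells with 6xCRE LacZ reporter stimulated by forskolin 10 µM; beta-galactosidase reporter signal reflecting CREB driven transcription.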 As to conditions: luminescence, 4.5 h, higher = more signal, called active from +8 up or from −8 down.
Assay [6] has as its target Streptavidin (Streptomyces avidinii) (UniProt P22629). The experiment in a line: streptavidin binders on small-molecule microarray, primary screen, artefact control for SMM compound annotation, biophysical, 635/667 nm fluorescence (AID 1147).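 Note: signal reflects streptavidin binding to arrayed compounds as a control protein.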 As to conditions: streptavidin binding, higher = more signal.
The nature of assay [7]: small-molecule binders of probe aInhba, primary screen, biochemical, small-molecule microarray, 635/667 nm fluorescence (AID 1148).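 Note: score merges 667nm spot fluorescence with signal-to-noise for antibody binding to printed compounds.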 To be noted: higher = more signal.
Assay [8] deals with Torsin-1A (Homo sapiens) (UniProt O14656). As to the kind of experiment: torsin A binders from cell lysate, primary screen, small-molecule microarray, wild-type, 635/667 nm (AID 1149). To be noted: COS7 hTOR1A-WT lysate, 635 nm fluorescence, higher = more signal.
For assay [9] the target is unchanged. The experiment in a line: small-molecule binders of mutant TOR1A in lysate, primary screen, cell lysate, small-molecule microarray, COS7 lysate, 635/667 nm fluorescence (AID 1150).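 Note: score pools 667 nm emission and signal to noise measuring lysate protein binding.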 As to conditions: COS7 hTOR1A mutant lysate, 635 nm fluorescence, higher = more signal.
Assay [10] relates to Sonic hedgehog protein (Shh). As to the kind of experiment: small-molecule binders of Shh protein, primary screen, biochemical, small-molecule microarray, 635/667 nm fluorescence (AID 1151).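 Note: Shh protein binding to compounds spotted on small-molecule microarray slides; score combines spot fluorescence intensity with signal-to-noise across triplicate slides.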 To be noted: small-molecule microarray binding, 635 nm fluorescence; higher = more signal.
A short description of assay [11]: E. coli DRC41 culture turbidity changes, primary screen, E. coli filamentation inducer project, strain DRC41, OD650, 48 h (AID 1152).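 Note: E. coli MC1000 strain DRC41 lacking acrAB efflux pump and sulA.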 To be noted: E. coli DRC41 (acrAB sulA), higher = more signal, called active from +8 up or from −8 down.
Assay [12] is described as follows: small-molecule binders of probe aLefty1, primary screen, biochemical, small-molecule microarray, 635/667 nm fluorescence (AID 1153).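 Note: score merges spot fluorescence with signal-to-noise ratio from the scanned slide images.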 As to conditions: higher = more signal.
Assay [13] is described as follows: PSAC antagonists in infected red cells, primary screen, cell-based, P. falciparum Indochina, OD700, 1 h (AID 1154). To be noted: P. falciparum Indochina infected RBC osmotic lysis, higher = more signal, called active from +8 up or from −8 down.
A short description of assay [14]: PSAC antagonists in infected red cells, primary screen, cell-based, P. falciparum Indochina, OD700, 2 h (AID 1155).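 Note: lysis reports solute entry through the parasite surface anion channel PSAC; channel blockers reduce lysis of infected cells.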 To be noted: P. falciparum Indochina infected erythrocytes, osmotic lysis OD700; higher = more signal, called active from +8 up or from −8 down.
A short description of assay [15]: osmotic lysis modulators in infected erythrocytes, primary screen, PSAC antagonist project, cell-based, P. falciparum Indochina, OD700, 3 h (AID 1156). As to conditions: higher = more signal, called active from +8 up or from −8 down.
The nature of assay [16]: PSAC antagonists in infected red cells, primary screen, cell-based, P. falciparum Indochina, OD700, 18 h (AID 1157). To be noted: P. falciparum Indochina infected erythrocytes, osmotic lysis OD700, 18 h; higher = more signal, called active from +8 up or from −8 down.
Assay [17] in a line: modulators of S6 phosphorylation in cells, primary screen, cell-based, A549, cytoblot, luminescence, serum-stimulated (AID 1158).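 Note: serum-stimulated A549 lung adenocarcinoma cells; signal is phosphorylated S6 detected by cytoblot immunostaining with HRP secondary.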 As to conditions: A549 phospho-S6 cytoblot, 5 h, higher = more signal.
In assay [18] the target is NADPH oxidase 2 (Homo sapiens) (UniProt P04839). As to the kind of experiment: NOX2-dependent H2O2 signal modulators, primary screen, NOX inhibitor project, cell-based, HEK293-NOX2, PMA-stimulated, Amplex Red fluorescence (AID 1159). Note: test concentration not given here. To be noted: 45 min, higher = more signal, called active from +8 up or from −8 down.
Assay [19] addresses NADPH oxidase 4 (Homo sapiens) (UniProt Q9NPH5). The experiment in a line: NOX4-dependent H2O2 signal modulators, primary screen, NOX inhibitor project, cell-based, HEK293-NOX4, tetracycline-induced, Amplex Red fluorescence (AID 1160). To be noted: 45 min, higher = more signal, called active from +8 up or from −8 down.
In assay [20] the target is NADPH oxidase 5 (Homo sapiens) (UniProt Q96PH1). As to the kind of experiment: NOX5-dependent H2O2 signal modulators, primary screen, NOX inhibitor project, cell-based, HEK293-NOX5, Amplex Red fluorescence (AID 1161). As to conditions: HEK293-NOX5, ionomycin, 45 min, higher = more signal.

Calls of active or inactive are those of the source. Unless noted, the rule behind the calls is not given here.

Streptavidin (Streptomyces avidinii), sequence (P22629 whole entry, looked up): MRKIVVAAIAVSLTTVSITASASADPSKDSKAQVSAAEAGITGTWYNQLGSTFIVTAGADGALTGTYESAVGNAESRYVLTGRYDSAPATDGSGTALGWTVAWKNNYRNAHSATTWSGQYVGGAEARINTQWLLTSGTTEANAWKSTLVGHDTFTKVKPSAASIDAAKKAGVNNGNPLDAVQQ
NADPH oxidase 5 (Homo sapiens), sequence (Q96PH1 whole entry, looked up): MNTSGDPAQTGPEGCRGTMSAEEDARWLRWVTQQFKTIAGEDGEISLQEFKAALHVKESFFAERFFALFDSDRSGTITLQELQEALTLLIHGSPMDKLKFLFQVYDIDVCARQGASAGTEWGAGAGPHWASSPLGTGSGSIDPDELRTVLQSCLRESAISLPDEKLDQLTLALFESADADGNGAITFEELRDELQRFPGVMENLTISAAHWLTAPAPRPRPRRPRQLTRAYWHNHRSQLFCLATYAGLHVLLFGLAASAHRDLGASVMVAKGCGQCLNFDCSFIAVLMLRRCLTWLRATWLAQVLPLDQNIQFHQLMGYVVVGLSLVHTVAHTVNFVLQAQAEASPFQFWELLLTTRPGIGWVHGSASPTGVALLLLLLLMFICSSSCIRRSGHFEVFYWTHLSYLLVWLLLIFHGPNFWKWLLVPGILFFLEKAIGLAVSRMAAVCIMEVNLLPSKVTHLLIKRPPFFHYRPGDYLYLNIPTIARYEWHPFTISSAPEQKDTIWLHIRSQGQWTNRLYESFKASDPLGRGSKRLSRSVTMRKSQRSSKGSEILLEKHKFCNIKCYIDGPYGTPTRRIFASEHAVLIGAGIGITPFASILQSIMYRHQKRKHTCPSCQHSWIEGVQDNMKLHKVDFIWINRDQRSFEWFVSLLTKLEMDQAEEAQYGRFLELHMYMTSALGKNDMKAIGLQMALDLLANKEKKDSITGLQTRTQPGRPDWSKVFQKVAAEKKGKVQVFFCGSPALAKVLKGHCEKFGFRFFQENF
NADPH oxidase 4 (Homo sapiens), sequence (Q9NPH5 whole entry, looked up): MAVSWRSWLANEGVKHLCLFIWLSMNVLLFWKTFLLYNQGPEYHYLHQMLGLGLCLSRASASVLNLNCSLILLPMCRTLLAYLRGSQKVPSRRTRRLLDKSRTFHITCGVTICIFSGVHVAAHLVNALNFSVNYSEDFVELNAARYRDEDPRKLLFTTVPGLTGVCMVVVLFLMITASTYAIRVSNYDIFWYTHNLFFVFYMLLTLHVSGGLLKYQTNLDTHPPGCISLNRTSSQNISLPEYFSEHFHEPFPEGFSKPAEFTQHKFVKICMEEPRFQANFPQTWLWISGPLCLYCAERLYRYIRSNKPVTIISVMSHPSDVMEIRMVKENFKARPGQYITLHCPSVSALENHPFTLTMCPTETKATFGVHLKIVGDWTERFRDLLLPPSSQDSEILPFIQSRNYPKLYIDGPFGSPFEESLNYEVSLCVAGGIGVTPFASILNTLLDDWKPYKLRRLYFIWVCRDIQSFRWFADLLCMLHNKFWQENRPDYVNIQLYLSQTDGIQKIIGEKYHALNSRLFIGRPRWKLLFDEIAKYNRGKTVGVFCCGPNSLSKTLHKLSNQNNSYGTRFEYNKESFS
NADPH oxidase 2 (Homo sapiens), sequence (P04839 whole entry, looked up): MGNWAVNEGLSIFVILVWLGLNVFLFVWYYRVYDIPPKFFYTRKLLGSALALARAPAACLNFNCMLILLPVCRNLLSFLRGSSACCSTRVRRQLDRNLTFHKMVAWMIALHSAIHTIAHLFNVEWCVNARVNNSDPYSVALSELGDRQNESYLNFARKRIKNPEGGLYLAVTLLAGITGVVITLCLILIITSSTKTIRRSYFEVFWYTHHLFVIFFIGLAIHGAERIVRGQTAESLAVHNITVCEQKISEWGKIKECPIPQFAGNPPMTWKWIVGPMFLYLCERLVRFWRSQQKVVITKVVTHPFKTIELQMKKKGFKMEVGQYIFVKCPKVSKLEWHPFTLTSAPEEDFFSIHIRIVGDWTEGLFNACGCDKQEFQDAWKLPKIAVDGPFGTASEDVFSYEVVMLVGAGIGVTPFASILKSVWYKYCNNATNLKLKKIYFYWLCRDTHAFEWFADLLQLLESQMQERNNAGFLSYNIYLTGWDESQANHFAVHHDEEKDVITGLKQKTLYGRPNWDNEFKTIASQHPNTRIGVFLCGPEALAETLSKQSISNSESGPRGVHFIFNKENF
Torsin-1A (Homo sapiens), sequence (O14656 whole entry, looked up): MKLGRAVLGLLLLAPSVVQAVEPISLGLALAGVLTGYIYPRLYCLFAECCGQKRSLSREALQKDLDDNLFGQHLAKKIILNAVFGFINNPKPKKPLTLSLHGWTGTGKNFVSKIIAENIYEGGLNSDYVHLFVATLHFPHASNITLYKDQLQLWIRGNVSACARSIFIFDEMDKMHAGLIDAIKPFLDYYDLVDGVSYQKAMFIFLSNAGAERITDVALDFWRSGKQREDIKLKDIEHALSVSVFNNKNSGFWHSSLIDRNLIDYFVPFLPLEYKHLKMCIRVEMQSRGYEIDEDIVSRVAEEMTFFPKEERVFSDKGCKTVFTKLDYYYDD

With `COC(=O)[C@@]1(Cc2ccc(OC)cc2)[C@H]2c3cc(C(=O)N4CCCC4)n(CCn4cc([N+](=O)[O-])nc4C)c3C[C@H]2CN1C(=O)c1ccccc1`, the composite z-score in assay [1] was 1.94; in assay [6], 2.22; in assay [7] it was 1.84; in assay [8], -0.236; in assay [9], 1.75; in [10], -0.455. The molecule further returned a composite z-score in assay [12] of 2.16. The z-score in [2] is -0.798 (inactive); in assay [3], -0.245 (inactive); in assay [4], 0.779 (inactive); in assay [5], 0.861 (inactive); in [11], -2.21 (inactive); in [13], 2.38 (inactive). Moreover, the z-score is 0.0212 (inactive) in assay [14]; 0.217 (inactive) in assay [15]; 0.543 (inactive) in [16]; -0.108 in assay [17]; 0.54 (inactive) in assay [18]; -1.39 (inactive) in assay [19]. In [20], this molecule returned a z-score of -2.54.

With `COCC(=C=CC[C@H](O)c1ccccc1OCCO)C[C@H](O)COCc1ccccc1`, the composite z-score was determined as 1.16 in assay [1]; 0.259 in assay [6]; 0.0541 in assay [7]; 1.29 in assay [8]; 1.13 in assay [9]; 1.73 in assay [10]. In addition, in assay [12], the composite z-score was 0.131. Besides, the z-score in [2] was -0.729 (inactive); in assay [3], 1.27 (inactive); in [4] it was 5.1 (inactive); in assay [5], 0.497 (inactive); in assay [11], -0.186 (inactive); in assay [13], 9.07 (active). In addition, the z-score is 1.07 (inactive) in [14]; 0.287 (inactive) in assay [15]; 0.896 (inactive) in [16]; -0.408 in [17]; 0.0204 (inactive) in assay [18]; -1.22 (inactive) in [19]. The molecule also returned a z-score in assay [20] of -1.92.

Consider `CCCCCCc1nc(Cc2cc(OC)c(OC)c(OC)c2)cc2c1[Si](C(C)C)(C(C)C)O[C@H]2c1ccccc1`, for which the composite z-score was -0.0493 in assay [1]; 0.0406 in assay [6]; -0.154 in [7]; 0.128 in assay [8]; -0.155 in [9]; 1.19 in [10]. In assay [12], this molecule returned a composite z-score of 0.092. In addition, the z-score in [2] was -2.1 (inactive); in assay [3] it was 0.129 (inactive); in assay [4], 0.367 (inactive); in [5], 0.0748 (inactive); in [11], -1.42 (inactive); in [13], 0.612 (inactive). Moreover, the z-score in assay [14] is 0.482 (inactive); in assay [15], 0.491 (inactive); in assay [16] it was -0.23 (inactive); in assay [17], -0.147; in assay [18], -0.472 (inactive); in [19], -0.137 (inactive). The z-score in assay [20] was -1.73.

On to `COCCCNC(=O)[C@@H]1c2ccccc2C(=O)N(Cc2ccc(OC(F)(F)F)cc2)[C@H]1c1ccc(CO)cc1`, for which the composite z-score in assay [1] was 0.53; in [6], -0.0096; in assay [7], -0.0221; in assay [8], 0.0966; in [9], 0.281; in assay [10], 1.09. The composite z-score in assay [12] came to 0.0271. The z-score in [2] was -0.429 (inactive); in [3] it was 0.0789 (inactive); in [4] it was 0.674 (inactive); in assay [5], 0.0988 (inactive); in assay [11] it was -0.771 (inactive); in assay [13] it was 1.93 (inactive). For the same molecule, the z-score in [14] was 0.566 (inactive); in assay [15], 0.913 (inactive); in [16] it was 0.303 (inactive); in assay [17], 0.0296; in assay [18] it was -0.385 (inactive); in assay [19] it was 0.915 (inactive). This molecule also returned a z-score in assay [20] of 1.91.

In the case of `CCOC(=O)C1=C[C@@H](C(C)(C)C)N(S(=O)(=O)c2ccc(C)cc2)[C@H]1c1ccc(C#N)cc1`, the composite z-score in assay [1] was 0.327; in [6], 0.948; in assay [7], 0.0785; in assay [8], 0.855; in assay [9], 1.57; in [10], -0.264. The molecule also registered a composite z-score in [12] of 0.337. Besides, the z-score in assay [2] is -3.61 (inactive); in assay [3], 0.261 (inactive); in [4] it was -0.228 (inactive); in [5], 0.624 (inactive); in assay [11], -1.02 (inactive); in assay [13], 3.01 (inactive). The z-score in assay [14] is 1.33 (inactive); in assay [15] it was -0.217 (inactive); in [16] it was 0.905 (inactive); in [17], -0.561; in assay [18], -0.642 (inactive); in [19], -0.508 (inactive). The z-score in [20] turned out to be 1.11.
